Source: PubChem BioAssay (NCATS)
Inconclusive results are not listed. Calls of active or inactive are those of the source. The call rests on the fitted dose curve; in most records, active means well fitted inhibition curve with a large enough effect; inconclusive means small, poorly fitted or top-dose-only effect; inactive means flat fitted curve, though single readings scatter.

Legend:
Assay in all cases: qHTS profiling for inhibitors of Plasmodium falciparum proliferation (AID 504749); further: nearly all actives have a fitted effect of over 60% in size
Details in all cases: P. falciparum in erythrocytes, SYBR Green DNA, 72 h; series mostly up to 28.7 µM
[1] = system: DIV17
Outline: (§1)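 Parasite proliferation within erythrocytes, 72 h exposure. Endpoint: SYBR Green I fluorescence after overnight lysis at room temperature. Controls: 0.29 uM artemisinin, DMSO.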

[2] = system: DIV30
Outline: as §1

[3] = system: Dd2
Outline: as §1

[4] = system: ECU
Outline: as §1

[5] = system: GB4
Outline: as §1

[6] = system: HB3
Outline: as §1

[7] = system: ICS
Outline: as §1

[8] = system: N140
Outline: as §1

[9] = system: P93_24
Outline: as §1

[10] = system: P94_40
Outline: as §1

[11] = system: PAD
Outline: as §1

[12] = system: PC15
Outline: as §1

[13] = system: PC26
Outline: as §1

[14] = system: SC27B
Outline: as §1

[15] = system: TAB109
Outline: as §1

[16] = system: TAB113
Outline: as §1

[17] = system: TAB165
Outline: as §1

[18] = system: FAB9
Outline: as §1

[19] = system: JCK
Outline: as §1

[20] = system: PC49
Outline: as §1

Measured: Potency
Potency means the concentration at half of the fitted maximal effect.

CCCCCN=C(N)N/N=C/c1c[nH]c2ccc(OC)cc12
active: [1] 1.51 µM | [2] 12 µM | [3] 3.16 µM | [4] 8.91 µM | [5] 5.36 µM | [6] 3.16 µM | [7] 1.26 µM | [8] 4.47 µM | [9] 3.16 µM | [10] 2.82 µM | [11] 6.31 µM | [12] 5.62 µM | [13] 12 µM | [14] 12.6 µM | [15] 4.47 µM | [16] 10 µM | [17] 3.55 µM

CC(C)(C)NC[C@H](O)COc1cccc2c1CCCC2=O
inactive: [1] | [2] | [3] | [4] | [18] | [6] | [7] | [19] | [8] | [9] | [10] | [11] | [12] | [13] | [20] | [14] | [15] | [16] | [17]

Nc1nc(-c2ccccc2)c(Br)c(=O)[nH]1
inactive: [1] | [2] | [3] | [4] | [18] | [5] | [6] | [7] | [19] | [8] | [9] | [10] | [11] | [12] | [13] | [20] | [14] | [15] | [16] | [17]

CCCCCCCCNC(C)C(O)c1ccc(SC(C)C)cc1 (stereo not drawn)
active: [1] 0.757 µM | [2] 0.675 µM | [3] 0.447 µM | [4] 0.355 µM | [18] 1.41 µM | [5] 0.536 µM | [6] 0.891 µM | [7] 0.0891 µM | [19] 3.16 µM | [9] 0.891 µM | [10] 0.447 µM | [11] 0.398 µM | [12] 0.355 µM | [13] 0.849 µM | [20] 0.794 µM | [14] 1.12 µM | [15] 1 µM | [16] 0.355 µM | [17] 0.794 µM

CC1CCc2c(N3CCC(O)CC3)c(F)cc3c(=O)c(C(=O)O)cn1c23 (stereo not drawn)
inactive: [1] | [2] | [3] | [4] | [18] | [6] | [19] | [11] | [12] | [13] | [20]

CCOC(=O)c1c(N)sc2c1CCN(Cc1ccccc1)C2
active: [1] 7.57 µM | [2] 13.5 µM | [3] 7.94 µM | [4] 7.08 µM | [18] 4.47 µM | [5] 4.26 µM | [6] 3.55 µM | [7] 5.01 µM | [19] 11.2 µM | [8] 12.6 µM | [9] 5.01 µM | [10] 5.62 µM | [13] 5.36 µM | [20] 5.01 µM | [14] 10 µM | [15] 4.47 µM | [16] 11.2 µM | [17] 5.01 µM

C#C[C@]1(O)CC[C@H]2[C@@H]3CCC4=CC(=O)CC[C@@H]4[C@H]3CC[C@@]21CC
inactive: [1] | [2] | [3] | [4] | [18] | [5] | [19] | [8] | [9] | [10] | [11] | [12] | [13] | [20] | [14] | [15] | [16] | [17]

O[C@@H](c1cc(C(F)(F)F)nc2c(C(F)(F)F)cccc12)[C@H]1CCCCN1
active: [1] 0.0338 µM | [2] 0.0338 µM | [3] 0.0282 µM | [4] 0.0126 µM | [18] 0.0708 µM | [5] 0.0269 µM | [6] 0.0562 µM | [7] 0.0089 µM | [19] 17.8 µM | [8] 0.01 µM | [9] 0.0316 µM | [10] 0.0126 µM | [11] 0.0112 µM | [13] 0.0478 µM | [14] 0.0251 µM | [15] 0.0158 µM | [16] 0.01 µM | [17] 0.0316 µM

CC(=O)OC[C@H]1O[C@@H](n2ncc(=O)[nH]c2=O)[C@H](OC(C)=O)[C@@H]1OC(C)=O
inactive: [1] | [2] | [3] | [4] | [18] | [5] | [6] | [7] | [19] | [8] | [9] | [10] | [11] | [12] | [13] | [20] | [14] | [15] | [17]

O=C(Nc1cccc(C2=NCCN2)c1)Nc1cccc(C2=NCCN2)c1
active: [1] 4.26 µM | [2] 13.5 µM | [3] 0.891 µM | [4] 3.16 µM | [5] 3.79 µM | [6] 10 µM | [7] 2.24 µM | [19] 5.01 µM | [8] 4.47 µM | [9] 1.78 µM | [10] 1.12 µM | [11] 3.16 µM | [12] 3.98 µM | [13] 8.49 µM | [20] 5.62 µM | [15] 2.82 µM | [16] 7.94 µM | [17] 2.51 µM

COc1cc(C(=S)N2CCOCC2)ccc1O
inactive: [1] | [2] | [3] | [4] | [18] | [5] | [6] | [7] | [19] | [8] | [9] | [10] | [11] | [12] | [13] | [20] | [14] | [15] | [17]

CCN1/C(=C/C=C/c2sc3ccccc3[n+]2CC)Sc2ccccc21
active: [1] 0.478 µM | [2] 0.675 µM | [3] 0.112 µM | [4] 0.224 µM | [18] 0.282 µM | [5] 0.301 µM | [6] 0.251 µM | [7] 0.1 µM | [19] 0.398 µM | [8] 0.251 µM | [9] 0.112 µM | [10] 0.112 µM | [11] 0.282 µM | [12] 0.316 µM | [13] 0.849 µM | [20] 1.12 µM | [14] 0.282 µM | [15] 0.141 µM | [16] 0.141 µM | [17] 0.141 µM

OC1C(O)C(O)C(O)C(O)C1O (stereo not drawn)
inactive: [1] | [2] | [3] | [4] | [18] | [5] | [6] | [7] | [19] | [8] | [10] | [11] | [12] | [13] | [20] | [14] | [15] | [16] | [17]

CCCN(CCc1cccs1)[C@H]1CCc2c(O)cccc2C1
active: [1] 3.01 µM | [2] 5.36 µM | [3] 2.51 µM | [4] 2.82 µM | [5] 1.69 µM | [6] 10 µM | [7] 0.794 µM | [8] 3.16 µM | [9] 6.31 µM | [10] 4.47 µM | [11] 3.16 µM | [12] 6.31 µM | [13] 6.75 µM | [20] 11.2 µM | [14] 4.47 µM | [15] 7.08 µM | [16] 4.47 µM | [17] 4.47 µM
